Results reported in PubChem BioAssay (Tox21).
Unmarked numbers belong to inactive results. Records with an inconclusive call do not appear. Entries that show only a call come without a potency. Active and inactive are the calls of the source. Unless noted, the call rests on the fitted dose curve; in most records, active means well fitted curve in the direction sought with a large enough effect in the repeat runs; inconclusive means weak or mixed curves; inactive means no such curve, though single readings can be large; an effect the other way counts as inactive or inconclusive.

Assays:
[1] = qHTS assay for small molecule agonists of the p53 signaling pathway (AID 651631; calls by dose curve; further: nearly all actives have a fitted effect of over 15% in size)
Summary of the method: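 HCT-116 cells carrying a stable p53 response element–beta-lactamase reporter were plated, rested 5 h at 37 °C, then exposed to compound in DMSO for 16 h at 37 °C; reporter activity was read as FRET substrate fluorescence after 2 h at room temperature.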

[2] = qHTS assay for small molecules that induce genotoxicity in human embryonic kidney cells expressing luciferase-tagged ATAD5 (AID 651632); further: nearly all actives have a fitted effect of over 15% in size
Summary of the method: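 DMSO vehicle served as the control. HEK293T reporter cells, 16 hr at 37C, then 30 min Amplite at room temperature; ATAD5 induction is measured as luciferase activity.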

[3] = qHTS assay for small molecule agonists of the p53 signaling pathway - cell viability (AID 651633; calls by dose curve; further: series mostly up to about 83 µM; nearly all actives have a fitted effect of over 30% in size)
Summary of the method: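 p53RE-bla cells, seeded at 4,000 per well and rested 5 h at 37 C/5% CO2, received compounds in DMSO for 16 h at 37 C. CellTiter-Glo was then added, and luminescence was read after 30 min at room temperature to gauge cytotoxicity.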

[4] = qHTS assay for small molecules that induce genotoxicity in human embryonic kidney cells expressing luciferase-tagged ATAD5 - cell viability (AID 651634; calls by dose curve; further: nearly all actives have a fitted effect of over 25% in size)
Summary of the method: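 Here HEK293T cells with the ATAD5 luciferase reporter are incubated with test compounds for 15.5 hr, and cytotoxicity is then gauged by measuring protease activity in live cells using fluorescence.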

[5] = qHTS assay for small molecule disruptors of the mitochondrial membrane potential - cell viability (AID 720634; calls by dose curve;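 further: human HepG2 liver cancer cells; series mostly up to about 83 µM; nearly all actives have a fitted effect of over 20% in size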)
Summary of the method: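 Viability of HepG2 cells is scored from ATP content by luminescence; cells are exposed to compound for 1 hr at 37 C and 5% CO2, then dosed with m-MPI dye before the CellTiter-Glo reagent.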

[6] = qHTS assay for small molecule disruptors of the mitochondrial membrane potential (AID 720635); further: potency means the concentration at half of the fitted maximal effect
Summary of the method: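 HepG2 cells (2,000/well) attached overnight at 37C, then took compound for 1 hr at 37C, 5% CO2. Mito-MPS dye was added for 30 min; fluorescence was read at 490/535 nm (monomers) and 540/590 nm (aggregates).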

[7] = qHTS assay to test for compound auto fluorescence at 590 nm (red) in HepG2 cells (AID 720674)
Summary of the method: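 Compound auto-fluorescence is scored relative to Rose Bengal sodium, measured at 540/590 nm in live HepG2 cultures after 1 hr compound contact (37 C, 5% CO2).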

[8] = qHTS assay to test for compound auto fluorescence at 535 nm (green) in HepG2 cells (AID 720675)
[9] = qHTS assay to test for compound auto fluorescence at 460 nm (blue) in HEK293 cells (AID 720678)
Summary of the method: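 HEK293 cells (2,000 per well, medium with 10% dialyzed FBS) attached for 4-5 hr at 37C, then received compound and stood overnight at 37C, 5% CO2. Blue fluorescence was read at Ex/Em 405/460 nm and expressed relative to triamterene.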

[10] = qHTS assay to test for compound auto fluorescence at 590 nm (red) in HEK293 cells (AID 720679)
Summary of the method: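 HEK293 cells (2,000/well, medium with 10% dialyzed FBS) attached for 4-5 hr at 37C, received 23 nL compound and were incubated overnight at 37C, 5% CO2. Red fluorescence was then read at 540/590nm Ex/Em, referenced to Rose Bengal sodium.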

[11] = qHTS assay to test for compound auto fluorescence at 535 nm (green) in HEK293 cells (AID 720680)
[12] = qHTS assay to test for compound auto fluorescence at 460 nm (blue) in HEK293 cell free culture (AID 720681)
Summary of the method: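 Test compounds were pinned into cell-free culture medium (DMEM with 10% FBS) and fluorescence was read directly at Ex/Em 405/460 nm. Signals were expressed as fluorescence equivalents of triamterene, with DMSO vehicle as control.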

[13] = qHTS assay to test for compound auto fluorescence at 535 nm (green) in HEK293 cell free culture (AID 720682)
Summary of the method: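 Read-out: 485/535 nm fluorescence intensity, calibrated against fluorescein. Medium only (DMEM + 10% FBS, no cells); test compound or DMSO vehicle added by pintool before plate reading.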

[14] = qHTS assay to test for compound auto fluorescence at 590 nm (red) in HEK293 cell free culture (AID 720683)
Summary of the method: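 Tox21 10K library compounds were pinned into cell-free DMEM with 10% FBS and fluorescence was read at excitation 540 nm. Activity is expressed as Rose Bengal sodium equivalency.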

[15] = qHTS assay to test for compound auto fluorescence at 590 nm (red) in HepG2 cell free culture (AID 720684)
Summary of the method: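 Ex 540 / Em 590 nm read of compound in cell-free MEM (10% FBS). Rose Bengal sodium reference.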

[16] = qHTS assay to test for compound auto fluorescence at 460 nm (blue) in HepG2 cell free culture (AID 720685)
Summary of the method: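 Cell-free plates of MEM plus 10% FBS received 23 nL compound or DMSO vehicle; blue-channel (405/460 nm) intensity scored against triamterene as reference fluorophore.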

[17] = qHTS assay to test for compound auto fluorescence at 535 nm (green) in HepG2 cell free culture (AID 720686)
[18] = qHTS assay to test for compound auto fluorescence at 460 nm (blue) in HepG2 cells (AID 720687)
Summary of the method: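 Cells (2,000/well in MEM with 10% FBS) attached overnight at 37 C, then were exposed to compound or DMSO for 1 hr at 37 C, 5% CO2. Fluorescence read at Ex/Em 405/460 nm, expressed as triamterene-equivalent signal.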

[19] = biological target: Glucocorticoid receptor (Homo sapiens) (UniProt P04150); assay: qHTS assay to identify small molecule agonists of the glucocorticoid receptor (GR) signaling pathway (AID 720691; active means well fitted activation curve with a large enough effect in the signal ratio in the repeat runs, not every such curve was filed as active; the % refers to the signal ratio)
Glucocorticoid receptor (Homo sapiens), sequence (P04150 whole entry, looked up): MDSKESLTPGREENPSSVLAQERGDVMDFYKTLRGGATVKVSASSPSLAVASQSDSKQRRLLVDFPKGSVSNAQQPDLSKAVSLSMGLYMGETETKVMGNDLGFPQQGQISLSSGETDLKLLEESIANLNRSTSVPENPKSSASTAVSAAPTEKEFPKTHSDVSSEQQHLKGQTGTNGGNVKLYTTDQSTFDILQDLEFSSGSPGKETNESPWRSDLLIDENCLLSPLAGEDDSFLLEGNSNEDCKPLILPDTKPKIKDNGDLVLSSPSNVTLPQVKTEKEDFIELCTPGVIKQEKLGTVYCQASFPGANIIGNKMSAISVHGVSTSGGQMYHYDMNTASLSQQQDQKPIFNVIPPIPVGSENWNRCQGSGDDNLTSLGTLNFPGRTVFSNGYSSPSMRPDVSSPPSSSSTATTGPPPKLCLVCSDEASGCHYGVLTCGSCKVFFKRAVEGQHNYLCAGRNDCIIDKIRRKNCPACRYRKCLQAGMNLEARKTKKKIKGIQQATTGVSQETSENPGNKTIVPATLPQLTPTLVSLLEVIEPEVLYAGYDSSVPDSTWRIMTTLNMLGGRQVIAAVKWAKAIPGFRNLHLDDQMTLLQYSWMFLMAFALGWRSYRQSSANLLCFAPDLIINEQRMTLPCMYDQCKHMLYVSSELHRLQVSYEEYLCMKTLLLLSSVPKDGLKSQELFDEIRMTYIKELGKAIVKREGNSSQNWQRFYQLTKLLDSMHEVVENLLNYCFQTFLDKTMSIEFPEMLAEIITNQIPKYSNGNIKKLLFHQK
Summary of the method: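 Compounds in DMSO, alongside positive controls, were added to GR-bla HeLa reporter cells and incubated 18 h at 37 C; GRE-driven beta-lactamase was detected by fluorescence after 2 h with FRET substrate at room temperature.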

[20] = biological target: Glucocorticoid receptor (Homo sapiens) (UniProt P04150); assay: qHTS assay to identify small molecule antagonists of the glucocorticoid receptor (GR) signaling pathway (AID 720692; active means well fitted inhibition curve with a large enough effect in the signal ratio in the repeat runs, not every such curve was filed as active; the % refers to the signal ratio)
Summary of the method: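 In a 1536-well cell format, compounds were added 4 h after seeding GR-bla HeLa cells, together with dexamethasone at 5 nM final; reporter activity was measured by FRET-substrate fluorescence following 18 h at 37 C.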

Row | SMILES | outcome [1] | outcome [2] | outcome [3] | Potency [4] | outcome [5] | Potency [6] | outcome [7] | outcome [8] | outcome [9] | outcome [10] | outcome [11] | outcome [12] | outcome [13] | outcome [14] | outcome [15] | outcome [16] | outcome [17] | outcome [18] | Potency [19] | outcome [20]
1 | CC1(C)Cc2cccc(N)c2O1 | inactive | inactive | inactive | inactive | inactive | inactive | inactive | inactive | inactive | inactive | inactive | inactive | inactive | inactive | inactive | inactive | inactive | inactive | inactive | inactive
2 | CC(=O)C(C)O (stereo not drawn) | inactive | inactive | inactive | inactive | inactive | inactive | inactive | inactive | inactive | inactive | inactive | inactive | inactive | – | inactive | inactive | inactive | inactive | – | –
3 | O=C(Cn1ccnc1[N+](=O)[O-])NCc1ccccc1 | inactive | inactive | inactive | inactive | inactive | inactive | inactive | inactive | inactive | inactive | inactive | inactive | inactive | inactive | inactive | inactive | inactive | inactive | inactive | inactive
4 | O=C(Cl)c1ccccc1[N+](=O)[O-] | inactive | inactive | inactive | inactive | inactive | inactive | inactive | inactive | inactive | inactive | inactive | inactive | inactive | – | inactive | inactive | inactive | inactive | – | –
5 | Nc1nnnn1-c1ccccc1 | inactive | inactive | inactive | inactive | inactive | inactive | inactive | inactive | inactive | inactive | inactive | inactive | inactive | inactive | inactive | inactive | inactive | inactive | inactive | inactive
6 | O=C(NCN1CCOCC1)c1cnccn1 | inactive | inactive | inactive | inactive | inactive | inactive | inactive | inactive | inactive | inactive | inactive | inactive | inactive | inactive | inactive | inactive | inactive | inactive | inactive | inactive
7 | CC(N)CCCC(C)(C)O (stereo not drawn) | inactive | inactive | inactive | inactive | inactive | inactive | inactive | inactive | inactive | inactive | inactive | inactive | inactive | inactive | inactive | inactive | inactive | inactive | – | inactive
8 | CCO[Si](CC)(OCC)OCC | inactive | inactive | inactive | inactive | inactive | 61.1 µM (active) | inactive | inactive | inactive | inactive | inactive | inactive | inactive | – | inactive | inactive | inactive | inactive | – | –
9 | c1ccc2c(CC3=NCCN3)cccc2c1 | inactive | inactive | inactive | inactive | inactive | inactive | inactive | inactive | inactive | inactive | inactive | inactive | inactive | inactive | inactive | inactive | inactive | inactive | – | –
10 | CCCc1ccc(O)cc1 | inactive | inactive | inactive | inactive | inactive | 54.5 µM (active) | inactive | inactive | inactive | inactive | inactive | inactive | inactive | inactive | inactive | inactive | inactive | inactive | inactive | –
11 | O=[N+]([O-])c1c(Cl)cc(Cl)cc1Cl | inactive | inactive | inactive | inactive | inactive | inactive | inactive | inactive | inactive | inactive | inactive | inactive | inactive | inactive | inactive | inactive | inactive | inactive | inactive | inactive
12 | OC[C@H]1O[C@@H](O[C@@H]2[C@@H](CO)O[C@](O)(CO)[C@H]2O)[C@H](O)[C@@H](O)[C@H]1O | inactive | inactive | inactive | inactive | inactive | inactive | inactive | inactive | inactive | inactive | inactive | inactive | inactive | inactive | inactive | inactive | inactive | inactive | – | inactive
13 | CC(=O)O[Si](C)(OC(C)=O)OC(C)=O | inactive | inactive | inactive | inactive | inactive | 17.7 µM (active) | inactive | inactive | inactive | inactive | inactive | inactive | inactive | inactive | inactive | inactive | inactive | inactive | inactive | inactive
14 | Cc1ncc([N+](=O)[O-])n1CC(C)O (stereo not drawn) | inactive | inactive | inactive | inactive | inactive | inactive | inactive | inactive | inactive | inactive | inactive | inactive | inactive | inactive | inactive | inactive | inactive | inactive | – | inactive
15 | CCOC(=O)CC1(C)OCC(C)O1 (stereo not drawn) | inactive | inactive | inactive | inactive | inactive | inactive | inactive | inactive | inactive | inactive | inactive | inactive | inactive | inactive | inactive | inactive | inactive | inactive | – | –
